From PubChem BioAssay AID1159580 (chemical genetic matrix, 2015)
Hit rate of the full screen: of about 5,500 compounds, about 2,000 (36%) were called active. Another 18% or so got no clear call; they are omitted. No stated cut-off is given here; in the data, active means normalized growth mostly below about 0.91 (no sharp cut-off); inconclusive means no clear call, values can overlap the other calls; inactive means mostly above about 0.92. Some of the results follow. *1 amine or outer side, *2 acyl side, *3 side chain or, on linkers, in order; H or OH if unused. Where a SMILES comes first, the peptide text is derived from it. Bridges are numbered along the chain shown (N, C = ends). [ ]: non-standard residue; d: D form. The star is where a group is joined. ξ: configuration not given here. ΔAla(E,3-NHCONH2) = NC(=O)N/C=C(/N)C(=O)O; X2 = NC1=NCCC(C(N[*:1])C(=O)[*:2])N1; ξβ3hOrn = NCCCC(N)CC(=O)*; Dap = NC[CH](N)C(=O)O

Assay: chemical genetic growth profiling, strain panel (AID 1159580);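 further: tested at 20 µM; growth read once vehicle control cultures reached saturation at 30 °C; 1 = growth at the plate median or of vehicle wells; lower values mean less growth of the strain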
Conditions: growth OD

Measured: normalized growth

NCCCC(N)CC(=O)NCC1NC(=O)C(CO)NC(=O)C(N)CNC(=O)C(C2CCN=C(N)N2)NC(=O)/C(=C\NC(N)=O)NC1=O (stereo not drawn) (H-[Dap]S[Dap](ξβ3hOrn)[ΔAla(E,3-NHCONH2)][X2]; lactam 1-C; configuration not given here)
inactive: S. cerevisiae deletion strains, locus YJR066W, strain TOR1, active compounds read low 0.98 | S. cerevisiae deletion strains, locus YKL009W, strain mrt4, active compounds read low 1.03 | S. cerevisiae deletion strains, locus YKL068W, active compounds read low 1.01 | S. cerevisiae deletion strains, locus YKL085W, strain MDH1 (second series), active compounds read low 1 | S. cerevisiae deletion strains, locus YKL085W, strain MDH1, active compounds read low 1 | S. cerevisiae deletion strains, locus YKL160W, strain elf1, active compounds read low 1.02 | S. cerevisiae deletion strains, locus YKR001C, strain vps1, active compounds read low 1.01 | S. cerevisiae deletion strains, locus YKR026C, strain gcn3, active compounds read low 1.01 | S. cerevisiae deletion strains, locus YKR091W, strain srl3, active compounds read low 1 | S. cerevisiae deletion strains, locus YLL001W, strain dnm1, active compounds read low 1.04 | S. cerevisiae deletion strains, locus YLL026W, active compounds read low 1.04 | S. cerevisiae deletion strains, locus YLL041C, strain sdh2, active compounds read low 1.02 | S. cerevisiae deletion strains, locus YLR027C, strain aat2, active compounds read low 1.05 | S. cerevisiae deletion strains, locus YLR039C, strain RIC1, active compounds read low 1.01 | S. cerevisiae deletion strains, locus YLR058C, strain SHM2, active compounds read low 1.01 | S. cerevisiae deletion strains, locus YLR102C, strain apc9, active compounds read low 1.02 | S. cerevisiae deletion strains, locus YLR113W, strain HOG1, active compounds read low 1.05 | S. cerevisiae deletion strains, locus YLR221C, strain rsa3, active compounds read low 0.993 | S. cerevisiae deletion strains, locus YLR258W, strain gsy2, active compounds read low 1 | S. cerevisiae deletion strains, locus YLR262C, strain YPT6 (second series), active compounds read low 1.03 | S. cerevisiae deletion strains, locus YLR262C, strain YPT6, active compounds read low 1.04 | S. cerevisiae deletion strains, locus YLR268W, strain sec22, active compounds read low 1.03 | S. cerevisiae deletion strains, locus YLR320W, strain mms22, active compounds read low 0.989 | S. cerevisiae deletion strains, locus YLR330W, strain CHS5, active compounds read low 1 | S. cerevisiae deletion strains, locus YLR342W, strain FKS1 (second series), active compounds read low 1.01 | S. cerevisiae deletion strains, locus YLR342W, strain FKS1, active compounds read low 1.03 | S. cerevisiae deletion strains, locus YLR357W, strain rsc2, active compounds read low 1 | S. cerevisiae deletion strains, locus YLR370C, strain arc18, active compounds read low 1.04 | S. cerevisiae deletion strains, locus YLR371W, strain rom2, active compounds read low 0.999 | S. cerevisiae deletion strains, locus YLR384C, strain iki3, active compounds read low 1.02 | S. cerevisiae deletion strains, locus YLR418C, strain cdc73, active compounds read low 0.995 | S. cerevisiae deletion strains, locus YML016C, strain PPZ1, active compounds read low 1 | S. cerevisiae deletion strains, locus YML032C, strain rad52, active compounds read low 1.02 | S. cerevisiae deletion strains, locus YML120C, strain ndi1, active compounds read low 1.05 | S. cerevisiae deletion strains, locus YML124C, strain tub3, active compounds read low 1.01 | S. cerevisiae deletion strains, locus YMR058W, strain fet3, active compounds read low 1.03 | S. cerevisiae deletion strains, locus YMR078C, strain ctf18, active compounds read low 1.03 | S. cerevisiae deletion strains, locus YMR125W, strain sto1, active compounds read low 0.993 | S. cerevisiae deletion strains, locus YMR129W, active compounds read low 1.02 | S. cerevisiae deletion strains, locus YMR205C, strain PFK2, active compounds read low 1.04 | S. cerevisiae deletion strains, locus YMR223W, strain ubp8, active compounds read low 1.03 | S. cerevisiae deletion strains, locus YMR231W, strain pep5, active compounds read low 1 | S. cerevisiae deletion strains, locus YMR263W, strain SAP30, active compounds read low 1 | S. cerevisiae deletion strains, locus YMR307W, strain GAS1, active compounds read low 1.06 | S. cerevisiae deletion strains, locus YNL067W, strain RPL9B, active compounds read low 1.01 | S. cerevisiae deletion strains, locus YNL071W, strain lat1, active compounds read low 0.994 | S. cerevisiae deletion strains, locus YNL183C, strain NPR1, active compounds read low 0.988 | S. cerevisiae deletion strains, locus YNL209W, strain ssb2, active compounds read low 0.998 | S. cerevisiae deletion strains, locus YNL233W, strain BNI4, active compounds read low 0.974 | S. cerevisiae deletion strains, locus YNL248C, strain rpa49, active compounds read low 0.98 | S. cerevisiae deletion strains, locus YNL250W, strain rad50, active compounds read low 1.02 | S. cerevisiae deletion strains, locus YNL271C, strain bni1, active compounds read low 1.03 | S. cerevisiae deletion strains, locus YNL298W, strain CLA4, active compounds read low 1.03 | S. cerevisiae deletion strains, locus YNL307C, strain MCK1, active compounds read low 1.03 | S. cerevisiae deletion strains, locus YNL322C, strain KRE1 (second series), active compounds read low 1.02 | S. cerevisiae deletion strains, locus YNL322C, strain KRE1, active compounds read low 1 | S. cerevisiae deletion strains, locus YNR049C, strain mso1, active compounds read low 1.01 | S. cerevisiae deletion strains, locus YNR052C, strain pop2, active compounds read low 1.01 | S. cerevisiae deletion strains, locus YOL012C, strain htz1 2.02 | S. cerevisiae deletion strains, locus YOL147C, strain pex11, active compounds read low 1.01 | S. cerevisiae deletion strains, locus YOR001W, strain rrp6, active compounds read low 1.03 | S. cerevisiae deletion strains, locus YOR061W, strain CKA2, active compounds read low 1.01 | S. cerevisiae deletion strains, locus YOR069W, strain VPS5, active compounds read low 1 | S. cerevisiae deletion strains, locus YOR070C, strain gyp1, active compounds read low 0.994 | S. cerevisiae deletion strains, locus YOR080W, strain dia2, active compounds read low 1.03 | S. cerevisiae deletion strains, locus YOR083W, strain WHI5, active compounds read low 1.02 | S. cerevisiae deletion strains, locus YOR106W, strain vam3, active compounds read low 1.04 | S. cerevisiae deletion strains, locus YOR136W, strain idh2, active compounds read low 1.01 | S. cerevisiae deletion strains, locus YOR144C, strain elg1, active compounds read low 1.02 | S. cerevisiae deletion strains, locus YOR184W, strain ser1, active compounds read low 1.02 | S. cerevisiae deletion strains, locus YOR231W, strain MKK1, active compounds read low 1.03 | S. cerevisiae deletion strains, locus YOR265W, strain rbl2, active compounds read low 1.02 | S. cerevisiae deletion strains, locus YOR270C, strain vph1, active compounds read low 1.09 | S. cerevisiae deletion strains, locus YOR290C, strain snf2, active compounds read low 0.981 | S. cerevisiae deletion strains, locus YOR316C, strain cot1, active compounds read low 1.05 | S. cerevisiae deletion strains, locus YPL051W, strain arl3, active compounds read low 1.01 | S. cerevisiae deletion strains, locus YPL055C, strain LGE1, active compounds read low 1.03 | S. cerevisiae deletion strains, locus YPL078C, strain atp4, active compounds read low 1.06 | S. cerevisiae deletion strains, locus YPL106C, strain sse1, active compounds read low 0.997 | S. cerevisiae deletion strains, locus YPL240C, strain hsp82, active compounds read low 1.01 | S. cerevisiae deletion strains, locus YPL256C, strain CLN2, active compounds read low 1.04 | S. cerevisiae deletion strains, locus YPR119W, strain clb2, active compounds read low 1 | S. cerevisiae deletion strains, locus YPR141C, strain kar3, active compounds read low 1.01 | S. cerevisiae deletion strains, locus YPR163C, strain tif3, active compounds read low 1.02 | S. cerevisiae deletion strains, locus YPR167C, strain met16, active compounds read low 1.01 | S. cerevisiae deletion strains, strain wtn01, active compounds read low 1.04 | S. cerevisiae strains, strain wild type, active compounds read low 1
